Among the data in PubChem BioAssay (NCATS) are Potency values, retold here.

Test [1] can be described thus: qHTS of pediatric cancer cell lines to identify multiple opportunities for drug repurposing: Primary screen for RD cells (AID 1347104). Also: nearly all actives have a fitted effect of over 55% in size. The essentials:
(§1)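 Cells seeded at 500-1,000 cells/well in growth media, rested 5 hours at 37 degrees C, 5% CO2, then dosed; MIPE compounds at 11-point (from 0.78 nM) and NPC at 8-point (from 0.59 nM) final concentrations. Viability by CellTiter-Glo luminescence after 48 hours.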
(Quantitative high-throughput screening tests each substance at several concentrations.)

A short description of test [2]: qHTS of pediatric cancer cell lines to identify multiple opportunities for drug repurposing: Primary screen for MG 63 (6-TG R) cells (AID 1347105). Also: nearly all actives have a fitted effect of over 50% in size. In outline:
as §1

The nature of test [3]: qHTS of pediatric cancer cell lines to identify multiple opportunities for drug repurposing: Primary screen for control Hh wild type fibroblast cells (AID 1347106).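 Also: series mostly up to about 46 µM; a drop in luminescence marks cytotoxicity and a rise apparent proliferation; nearly all actives have a fitted effect of over 55% in size.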 In outline:
(§2)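 Cells (500-1,000/well) in growth media were settled 5 h at 37 degrees C, then given compounds for 48 h. Viability was read as CellTiter-Glo luminescence. Primary runs used MIPE at 11 points (0.78 nM-46 µM) and NPC at 8 points (0.59 nM-46 µM); follow-ups used 11 points.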

A short description of test [4]: qHTS of pediatric cancer cell lines to identify multiple opportunities for drug repurposing: Primary screen for Rh30 cells (AID 1347107). Also: series mostly up to about 46 µM; nearly all actives have a fitted effect of over 75% in size. In outline:
as §2

Test [5] can be described thus: qHTS of pediatric cancer cell lines to identify multiple opportunities for drug repurposing: Primary screen for Rh41 cells (AID 1347108).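 Also: series mostly up to about 46 µM; luminescence drop marks cytotoxic hits; nearly all actives have a fitted effect of over 70% in size.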 In outline:
as §1

The nature of test [6]: qHTS of pediatric cancer cell lines to identify multiple opportunities for drug repurposing: Confirmatory screen for A673 cells (AID 1347110).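 Also: cells exposed to compound for 48 h before the viability read; nearly all actives have a fitted effect of over 65% in size.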 The essentials:
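A673 cells seeded at 500-1,000 cells/well, rested 5 h, then dosed; primary MIPE 11-point (0.78 nM to 46 µM), NPC (0.59 nM to 46 µM); confirmatory 11-point. CellTiter-Glo luminescence after 48 h.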

A short description of test [7]: qHTS of pediatric cancer cell lines to identify multiple opportunities for drug repurposing: Confirmatory screen for SK-N-MC cells (AID 1347111).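 Also: potency is read from the fitted curve at half-maximal effect; cells exposed to compound for 48 h before the readout; nearly all actives have a fitted effect of over 70% in size.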 The essentials:
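Metabolically active cells were quantified by ATP-dependent luminescence (CellTiter-Glo, 15 min at room temperature) following 48 h treatment. Cells had been plated at 500-1,000 per well and settled for 5 h beforehand.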

Test [8] can be described thus: qHTS of pediatric cancer cell lines to identify multiple opportunities for drug repurposing: Confirmatory screen for NB1643 cells (AID 1347109). Also: potency is read from the fitted curve at half-maximal effect; nearly all actives have a fitted effect of over 45% in size. The essentials: as §2
A short description of test [9]: qHTS of pediatric cancer cell lines to identify multiple opportunities for drug repurposing: Confirmatory screen for BT-12 cells (AID 1347112). Also: potency is read from the fitted curve at half-maximal effect; nearly all actives have a fitted effect of over 55% in size. In outline: as §2

Records with an inconclusive call do not appear. Active and inactive are the calls of the source. Calls follow the shape of the dose curve; as a rule, active = well fitted curve in the direction sought with a large enough effect; inconclusive = small, poorly fitted or top-dose-only effect, or another doubt; inactive = no such curve, though single readings can be large; an effect the other way counts as inactive or inconclusive.

For `CO/N=C(/C(=O)N[C@@H]1C(=O)N2C(C(=O)OCOC(=O)C(C)(C)C)=C(C)CS[C@H]12)c1csc(N)n1`, the Potency result in [1], in test [2], in [3], in [4] and in [5] was “inactive” throughout.

Regarding `O=C(O)Cc1ccccc1Oc1ccc(Cl)cc1Cl`, the Potency entry in test [1], in test [2], in test [3], in test [4] and in test [5] was “inactive” throughout.

Regarding `CCOC(=O)C(=O)c1csc(NC=O)n1`, the Potency entry in [1], in test [2], in test [3], in test [4] and in [5] was “inactive” each time.

As to `O=C1CC(c2ccc(Cl)cc2)CC(=O)N1`, the Potency entry in test [1], in test [2], in test [3], in [4] and in test [5] was “inactive” in each case.

With `Cc1nc2n(c(=O)c1CCN1CCC(C(=O)c3ccc(F)cc3)CC1)CCS2`, the Potency result in [1], in [2], in [3], in test [4] and in [5] was “inactive” in each case.

Consider `O=C(O)[C@H](O)[C@@H](O)[C@H](O[C@@H]1O[C@H](CO)[C@H](O)[C@H](O)[C@H]1O)[C@H](O)CO`, for which the Potency result in test [1], in test [2], in test [3], in [4] and in test [5] was “inactive” throughout.

For `O=C(OCCN1CCOCC1)c1cccnc1Nc1cccc(C(F)(F)F)c1`, the Potency entry in test [1], in test [2], in test [3], in [4] and in test [5] was “inactive” in each case.

Take `Cc1cccc(N(C)C(=S)Oc2ccc3c(c2)CCC3)c1`: the Potency entry in test [1], in [2], in test [3], in [4] and in test [5] was “inactive” each time.

`CO[C@@H]1[C@@H](O[C@@H]2O[C@H](C)[C@@H](O[C@H]3C[C@@](C)(O)[C@@H](O)[C@H](C)O3)[C@H](N(C)C)[C@H]2O)[C@@H](CC=O)C[C@@H](C)[C@@H](O[C@@H]2CC[C@H](N(C)C)[C@@H](C)O2)/C=C/C=C/C[C@@H](C)OC(=O)C[C@H]1OC(C)=O`: the Potency result in [1], in test [2], in test [3], in [4] and in test [5] was “inactive” in each case.

With `CCCCCOc1ccc(C2SC(=O)NC2=O)cc1OCC` (centres undefined), the Potency result in test [1], in test [2], in test [3], in [4] and in test [5] was “inactive” each time.

In the case of `CC1(C)S[C@@H]2[C@H](NC(=O)C(c3ccccc3)S(=O)(=O)O)C(=O)N2[C@H]1C(=O)O` (some centres undefined), the Potency result in test [1], in [2], in [3], in [4] and in test [5] was “inactive” each time.

As for `CCC(=O)Oc1ccc2c(c1)CC[C@@H]1[C@@H]2CC[C@@]2(C)[C@H]1C[C@@H](OC(=O)CC)[C@@H]2OC(=O)CC`, the Potency entry in test [1], in test [2], in [3], in [4] and in test [5] was “inactive” in each case.

Regarding `OCCOCCN1CCN(C(c2ccccc2)c2ccc(Cl)cc2)CC1` (centres undefined), the Potency entry in [1], in test [2], in test [3], in test [4] and in test [5] was “inactive” throughout.

Consider `CC(Oc1c(Cl)cccc1Cl)C1=NCCN1` (centres undefined), for which the Potency entry in [1], in test [2], in [3], in [4] and in [5] was “inactive” throughout.

With `Fc1ccc(C(c2ccc(F)cc2)N2CCNCC2)cc1`, the Potency entry in test [1], in test [2], in test [3], in test [4] and in test [5] was “inactive” in each case.

For the compound `CCN1CCCC1CN` (centres undefined), the Potency entry in test [1], in test [2], in test [3], in test [4] and in [5] was “inactive” in each case.

Take `C=CCOc1cc(Cl)ccc1C(=O)NCCN(CC)CC`: the Potency entry in test [1], in test [2], in [3], in test [4] and in test [5] was “inactive” each time.

Consider `Cc1ccc(/C=N/n2c(-c3ccccc3)csc2=S)cc1`, for which the Potency entry in test [1], in test [2], in test [4] and in test [5] was “inactive” throughout.

With `CCC1(c2cnc[nH]2)Cc2ccccc2C1`, the Potency entry in test [1], in test [2], in [3], in test [4], in [5] and in test [6] was “inactive” each time. Moreover, the Potency in test [7] is 3.29 µM (active).

Consider `Cn1c(=O)c2c(ncn2CC(=O)O)n(C)c1=O`, for which the Potency result in test [1], in test [2], in test [3], in test [4] and in test [5] was “inactive” in each case.

Turning to `CSc1ccc(/C=C2/C(C)=C(CC(=O)O)c3cc(F)ccc32)cc1`, the Potency entry in test [1], in [2], in test [3], in test [4] and in [5] was “inactive” in each case.

Consider `CCOC(=O)Cn1cccc1-c1nc(-c2ccc(OC)cc2)c(-c2ccc(OC)cc2)s1`, for which the Potency entry in test [1], in test [2] and in test [4] was “inactive” throughout.

Consider `CCCCC(=O)OCC(=O)[C@H]1[C@H](C)C[C@H]2[C@@H]3C[C@H](F)C4=CC(=O)C=C[C@]4(C)[C@@]3(F)[C@@H](O)C[C@@]21C`, for which the Potency entry in test [1], in test [2], in test [3], in test [4] and in test [5] was “inactive” throughout. The figures for the Potency in [8], in [7] and in [9] were 18.5 µM (active), 10.4 µM (active) and 14.7 µM (active), respectively.

For `O=C1OC2(c3ccccc31)c1cc(I)c(O)c(I)c1Oc1c2cc(I)c(O)c1I`, the Potency result in test [1], in test [2], in test [3] and in test [5] was “inactive” in each case.

For the compound `Oc1ccccc1-c1nnco1`, the Potency entry in test [1], in test [2], in test [3], in [4] and in test [5] was “inactive” in each case.

For `C[N+](C)(CCOc1ccccc1)Cc1cccs1`, the Potency result in test [1], in [2], in test [3], in [4] and in test [5] was “inactive” throughout.

Turning to `Cc1cc(=O)oc2cc(O[C@@H]3SC[C@@H](O)[C@H](O)[C@H]3O)ccc12`, the Potency result in [1], in test [2], in test [4] and in test [5] was “inactive” throughout.

As to `Cc1c(F)cc2c(=O)c(C(=O)O)cn3c2c1CCC3C` (centres undefined), the Potency entry in test [1], in test [2], in test [3], in [4] and in test [5] was “inactive” in each case.

Take `CCCC(=O)c1cc(O)c(O)cc1O`: the Potency result in test [1], in test [2], in test [4] and in test [5] was “inactive” in each case.
